8 compounds from PubChem BioAssay (NCI) can be followed below.

Compounds without any hit were thinned out: in the full panel of roughly 83,000, 20% have a hit.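 The test compound was applied at a single concentration to cells in 96-well plates for 48 hours, and percent growth was recorded.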 Unmarked numbers belong to inactive results. Active and inactive are the calls of the source. The calls were made as follows: active = growth percent below 10; inactive = the rest.

Among the test systems are SR leukemia; RPMI-8226 leukemia; OVCAR-8 ovarian; OVCAR-5 ovarian; OVCAR-4 ovarian; SK-OV-3 ovarian; IGROV1 ovarian; HS 578T breast; NCI/ADR-RES ovarian; T-47D breast; BT-549 breast; MDA-MB-435 melanoma; SW-620 colon; MCF7 breast; HCT-116 colon; HCC-2998 colon; KM12 colon.
What all share (assay): NCI-60 one-dose screen, 48 h (100 = growth as untreated, 0 = no growth, -100 = all killed)
Holding throughout (conditions): 10 µM unless noted

In the case of `CC1(COc2ccc3ncc(C#Cc4cncc(C(=O)Nc5cccc(C(F)(F)F)c5)c4)n3n2)COC1`, the growth in the assay with SR leukemia is 56.5%; in the assay on RPMI-8226 leukemia it was 92.7%; in the assay on OVCAR-8 ovarian, 81.4%; in the assay on OVCAR-5 ovarian, 81.7%; in the assay on OVCAR-4 ovarian, 82.1%; with SK-OV-3 ovarian, 96.9%. Moreover, the growth was 62% with IGROV1 ovarian; 53.6% in the assay with HS 578T breast; 80.3% in the assay on NCI/ADR-RES ovarian; 78.9% with T-47D breast; 128% in the assay on BT-549 breast; 89.2% with MDA-MB-435 melanoma. Moreover, the growth in the assay with SW-620 colon was 69%; in the assay with MCF7 breast, 62.8%; in the assay on HCT-116 colon, 56.4%; in the assay with HCC-2998 colon, 86.9%; in the assay on KM12 colon, 21.1%.
In the case of `COc1cc2oc(-c3cccc(N)c3)cc(=O)c2c(OC)c1OC`, the growth was 87.2% in the assay on SR leukemia; 97.8% in the assay on RPMI-8226 leukemia; 98.7% in the assay on OVCAR-8 ovarian; 101% in the assay on OVCAR-5 ovarian; 99.7% in the assay on OVCAR-4 ovarian; 125% in the assay with SK-OV-3 ovarian. Moreover, the growth in the assay on IGROV1 ovarian is 107%; in the assay with HS 578T breast, 115%; in the assay with NCI/ADR-RES ovarian it was 106%; in the assay with T-47D breast, 97.8%; in the assay with BT-549 breast, 116%; with MDA-MB-435 melanoma it was 103%. In addition, the growth is 112% in the assay on SW-620 colon; 96.3% in the assay on MCF7 breast; 111% in the assay on HCT-116 colon; 110% in the assay on HCC-2998 colon; 103% in the assay on KM12 colon.
Take `COc1ccc2[nH]cc(-c3csc4nc(-c5ccccc5)cn34)c2c1`: the growth in the assay with SR leukemia is 20.1%; in the assay with RPMI-8226 leukemia, 5.78% (active); with OVCAR-8 ovarian, 24.1%; with OVCAR-5 ovarian, 46.2%; in the assay with OVCAR-4 ovarian it was 56.5%; in the assay with SK-OV-3 ovarian, 16.1%. For the same compound, the growth in the assay with IGROV1 ovarian was 41.6%; with HS 578T breast it was -3.7% (active); in the assay with NCI/ADR-RES ovarian, 5.97% (active); in the assay on T-47D breast, 30.7%; in the assay on BT-549 breast, 45.8%; with MDA-MB-435 melanoma, -47.7% (active). Further, the growth in the assay with SW-620 colon was 25.1%; in the assay with MCF7 breast it was 11.5%; in the assay on HCT-116 colon, 4.36% (active); with HCC-2998 colon it was 6.03% (active); in the assay with KM12 colon, 11.6%.
In the case of `CCOC(=O)c1c(Nc2ccccc2)nn2c(-c3ccc(Cl)cc3)ccnc12`, the growth in the assay with SR leukemia is 72.7%; in the assay on RPMI-8226 leukemia it was 91.7%; in the assay on OVCAR-8 ovarian it was 80.6%; in the assay with OVCAR-5 ovarian it was 87.2%; with OVCAR-4 ovarian it was 66.5%; in the assay on SK-OV-3 ovarian, 75.4%. In addition, the growth was 80.5% in the assay with IGROV1 ovarian; 72.6% in the assay with HS 578T breast; 63.6% in the assay with NCI/ADR-RES ovarian; 64.2% with T-47D breast; 103% with BT-549 breast; 84.2% in the assay on MDA-MB-435 melanoma. The growth with SW-620 colon is 84.2%; in the assay on MCF7 breast, 81.3%; with HCT-116 colon, 61.1%; in the assay on HCC-2998 colon, 91%; in the assay on KM12 colon, 89.1%.
`COc1ccc(/C=C/C(=O)c2cccc(NC(=O)CSc3nc4ccccc4c(=O)n3-c3ccccc3)c2)cc1OC`: the growth in the assay with SR leukemia was 73%; in the assay with RPMI-8226 leukemia it was 67.9%; in the assay on OVCAR-8 ovarian it was 102%; with OVCAR-5 ovarian, 111%; with OVCAR-4 ovarian it was 98.8%; in the assay with SK-OV-3 ovarian, 120%. The growth in the assay with IGROV1 ovarian is 105%; with HS 578T breast, 100%; with NCI/ADR-RES ovarian it was 105%; in the assay with T-47D breast, 88.2%; with BT-549 breast, 115%; in the assay with MDA-MB-435 melanoma it was 101%. For the same compound, the growth with SW-620 colon is 94.1%; in the assay on MCF7 breast, 69.2%; with HCT-116 colon, 86.2%; in the assay on HCC-2998 colon it was 111%; in the assay on KM12 colon, 95.9%.
Consider `NS(=O)(=O)c1ccc(Nc2nc(N/N=C/CCc3ccccc3)nc(Nc3ccccc3)n2)cc1`, for which the growth in the assay on SR leukemia was 91.5%; with RPMI-8226 leukemia it was 101%; in the assay on OVCAR-8 ovarian it was 104%; in the assay with OVCAR-5 ovarian, 103%; in the assay on OVCAR-4 ovarian, 104%; with SK-OV-3 ovarian it was 104%. For the same compound, the growth is 106% with IGROV1 ovarian; 96.8% in the assay on HS 578T breast; 113% with NCI/ADR-RES ovarian; 102% with T-47D breast; 99.4% in the assay on BT-549 breast; 101% in the assay with MDA-MB-435 melanoma. In addition, the growth is 104% with SW-620 colon; 96.3% in the assay on MCF7 breast; 103% in the assay with HCT-116 colon; 113% in the assay on HCC-2998 colon; 109% in the assay with KM12 colon.
Turning to `CC(C)(C)c1ccc(-c2nnc(-c3nc4ccccc4nc3Cl)o2)cc1`, the growth was 91.3% with SR leukemia; 65.9% with RPMI-8226 leukemia; 84.2% in the assay with OVCAR-8 ovarian; 99.1% in the assay with OVCAR-5 ovarian; 82.2% in the assay on OVCAR-4 ovarian; 95.9% in the assay on SK-OV-3 ovarian. Also, the growth with IGROV1 ovarian was 72.5%; with HS 578T breast it was -8.86% (active); in the assay with NCI/ADR-RES ovarian it was 82.5%; with T-47D breast, -70.5% (active); with BT-549 breast, 104%; in the assay on MDA-MB-435 melanoma, 69%. The growth was 66.2% in the assay with SW-620 colon; -65.9% (active) in the assay on MCF7 breast; 14.2% in the assay on HCT-116 colon; 98.5% with HCC-2998 colon; 65.8% in the assay on KM12 colon.
On to `CCOC(=O)c1c(Nc2ccccc2)nn2c(-c3ccccc3)ccnc12`, for which the growth is 74.4% in the assay on SR leukemia; 30.7% in the assay on RPMI-8226 leukemia; 96.1% in the assay with OVCAR-8 ovarian; 93.4% with OVCAR-5 ovarian; 95.9% in the assay on OVCAR-4 ovarian; 102% in the assay on SK-OV-3 ovarian. Also, the growth with IGROV1 ovarian was 110%; in the assay on HS 578T breast, 91.9%; in the assay with T-47D breast, 91%; with BT-549 breast, 145%; with MDA-MB-435 melanoma, 96.1%; with SW-620 colon it was 105%. Further, the growth with MCF7 breast is 91.8%; in the assay on HCT-116 colon, 86.7%; in the assay with HCC-2998 colon it was 97.1%; in the assay on KM12 colon, 88.9%.
